{
  "source": "PubChem BioAssay (Tox21)",
  "note": "Records with an inconclusive call do not appear. Entries that show only a call come without a potency. A structure can be active in one record and inactive in another. The source made the active and inactive calls. Calls come from the whole dose curve; as a rule, active = well fitted cell-killing curve with a large enough effect in the repeat runs; inconclusive = weak or mixed curves; inactive = no such curve, though single readings can be large or run the other way. Potency is the fitted concentration of half-maximal effect.",
  "data": [
    {"test": "qHTS assay to identify small molecule antagonists of the peroxisome proliferator-activated receptor delta (PPARd) signaling pathway - cell viability counter screen (AID 743213); note: nearly all actives have a fitted effect of over 50% in size", "conditions": "PPARd-bla HEK293H viability, CellTiter-Glo luminescence, 17 h; series mostly up to 62 µM", "description": "U.S. Tox21 Program National Center for Advancing Translational Sciences [NCATS] NIH Chemical Genomics Center [NCGC] U.S. Environmental Protection Agency [EPA] National Institutes of Environmental Health Sciences [NIEHS] National Toxicology Program [NTP] U.S. Food and Drug Administration [FDA] Tox21 Assay Overview: The peroxisome proliferator-activated receptors (PPARs) are lipid-activated transcription factors of the nuclear receptor superfamily with three distinct subtypes namely PPAR alpha, PPAR delta (PPARd) and PPAR gamma. All these subtypes heterodimerizes with Retinoid X receptor (RXR) and have different physiological functions. […] To identify the compounds that inhibit PPAR-delta signaling, GeneBLAzer PPAR delta UAS-bla HEK293H cell line (Invitrogen, Carlsbad, CA, USA) containing a beta-lactamase reporter gene under the control of an Upstream Activator Sequence (UAS) was used to screen the Tox21 compound library. The cytotoxicity of the Tox21 compound library against the PPARd-bla cell line was tested in parallel by measuring the cell viability using CellTiter-Glo assay (Promega, Madison, WI) in the same wells.\nTox21 Assay Protocol Summary: PPARd-bla cells were dispensed at 3000 cells/5uL/well in 1536-well black wall/clear bottom plates using a Multidrop Combi (Thermo Fisher Scientific, Waltham, MA) dispenser. After the assay plates were incubated at 37 C and 5% CO2 for 5 h, 23 nL of compounds dissolved in DMSO, positive controls or DMSO only was transferred to the assay plate by a Pintool station (Kalypsys, San Diego, CA), followed by addition of 1ul L165041 (300 nM, final concentration in the wells). The assay plates were incubated at 37 C for 17 h, and then 1 uL of LiveBLAzerTM B/G FRET substrate was added using a Bioraptr Flying Reagent Dispenser (FRD) workstation (Beckman Coulter, Indianapolis, IN, USA). The assay plates were incubated at room temperature for 2 h and fluorescence intensity was measured by an Envision plate reader (PerkinElmer, Shelton, CT). For cell viability readout that measures cytotoxicity, 3 ul/well of CellTiter-Glo reagent was added into the assay plates using a Bioraptr FRD. After 30 min incubation at room temperature, the luminescence intensity in the plates was measured using a ViewLux plate reader (PerkinElmer).", "values": [
      {"smiles": "Brc1ccc(Oc2cc(Br)c(Br)cc2Br)c(Br)c1", "Potency": "inactive"},
      {"smiles": "c1ccc(N=Nc2ccccc2)cc1", "Potency": "inactive"},
      {"smiles": "CCC(=O)O[C@H]1CC[C@H]2[C@@H]3CCC4=CC(=O)CC[C@]4(C)[C@H]3CC[C@]12C", "Potency": "inactive"},
      {"smiles": "Oc1cc(Cl)ccc1Oc1ccc(Cl)cc1Cl", "Potency": "28 µM (active) and inactive"},
      {"smiles": "COP(=O)(OC)OC", "Potency": "inactive"},
      {"smiles": "CC(C)C(=O)OCC(C)(C)C(OC(=O)C(C)C)C(C)C", "note": "(stereo not given)", "Potency": "inactive"},
      {"smiles": "CCCCCCCCOC(=O)c1ccccc1C(=O)OCCCCCCCC", "Potency": "inactive"},
      {"smiles": "c1cc(OCC2CO2)ccc1Cc1ccc(OCC2CO2)cc1", "note": "(stereo not given)", "Potency": "inactive"},
      {"smiles": "CC(C)(OOC(C)(C)c1ccccc1)c1ccccc1", "Potency": "inactive"},
      {"smiles": "Cc1cc(C)cc(C)c1", "Potency": "inactive"},
      {"smiles": "COc1ccc(C(CN(C)C)C2(O)CCCCC2)cc1", "note": "(stereo not given)", "Potency": "inactive"},
      {"smiles": "CCCCNC(=O)n1c(NC(=O)OC)nc2ccccc21", "Potency": "inactive"},
      {"smiles": "N#CC(Br)Br", "Potency": "inactive"},
      {"smiles": "Nc1ccc(-c2ccccc2)cc1", "Potency": "inactive"},
      {"smiles": "Cc1ccc2c(c1N)C(=O)c1ccccc1C2=O", "Potency": "inactive"},
      {"smiles": "CCC(CC)Nc1c([N+](=O)[O-])cc(C)c(C)c1[N+](=O)[O-]", "Potency": "inactive"},
      {"smiles": "CCCCCCCCCCCOC(=O)c1ccccc1C(=O)OCCCCCCCCCCC", "Potency": "inactive"},
      {"smiles": "Cc1ccccc1[N+](=O)[O-]", "Potency": "inactive"},
      {"smiles": "Cc1ccc(N)c(N)c1", "Potency": "inactive"},
      {"smiles": "CCN(N=O)C(N)=O", "Potency": "inactive"},
      {"smiles": "CCOC(=S)S", "Potency": "29.3 µM (active)"},
      {"smiles": "CCOC(=O)C(C)OC(=O)c1cc(Oc2ccc(C(F)(F)F)cc2Cl)ccc1[N+](=O)[O-]", "note": "(stereo not given)", "Potency": "inactive"},
      {"smiles": "OCC(O)CO", "Potency": "inactive"},
      {"smiles": "C=C(C)C(=O)OCC1CO1", "note": "(stereo not given)", "Potency": "inactive"},
      {"smiles": "CCCCC(CC)COC(=O)c1ccc(C(=O)OCC(CC)CCCC)c(C(=O)OCC(CC)CCCC)c1", "note": "(stereo not given)", "Potency": "inactive"},
      {"smiles": "CC1(C)C(C=C(Cl)Cl)C1C(=O)OC(C#N)c1cccc(Oc2ccccc2)c1", "note": "(stereo not given)", "Potency": "inactive"},
      {"smiles": "CC(C)=CC1C(C(=O)OCc2coc(Cc3ccccc3)c2)C1(C)C", "note": "(stereo not given)", "Potency": "inactive"},
      {"smiles": "S=C1NCCN1", "Potency": "inactive"},
      {"smiles": "C[C@]12CCC(=O)C(O)=C1CC[C@@H]1[C@@H]2CC[C@]2(C)C(=O)CC[C@@H]12", "Potency": "inactive"},
      {"smiles": "Oc1cc(Cl)ccc1Cl", "Potency": "inactive"},
      {"smiles": "O=Cc1ccco1", "Potency": "inactive"},
      {"smiles": "C#CCOS(=O)OC1CCCCC1Oc1ccc(C(C)(C)C)cc1", "note": "(stereo not given)", "Potency": "inactive"},
      {"smiles": "CCN(CC)C(=O)SCc1ccc(Cl)cc1", "Potency": "inactive"},
      {"smiles": "CCCCOCCOP(=O)(OCCOCCCC)OCCOCCCC", "Potency": "inactive"},
      {"smiles": "O=C(NC(=O)c1c(F)cccc1F)Nc1ccc(Cl)cc1", "Potency": "inactive"},
      {"smiles": "CCCCN(CCCC)N=O", "Potency": "inactive"},
      {"smiles": "CN(C)C(=O)Nc1ccc(Cl)cc1", "Potency": "inactive"},
      {"smiles": "CCCCCCOC(=O)c1ccccc1C(=O)OCCCCCC", "Potency": "inactive"},
      {"smiles": "O=P(Oc1ccccc1)(Oc1ccccc1)Oc1ccccc1", "Potency": "inactive"},
      {"smiles": "Oc1cc(Cl)c(Cl)cc1Cl", "Potency": "inactive"}
    ]}
  ]
}
